# Data taken from PubChem BioAssay AID504445 (The Scripps Research Institute Molecular Screening Center, 2011).
# The other results are listed elsewhere or left out. Unmarked numbers belong to inactive results. Active and inactive are the calls of the source.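 How the source made its calls: active means mean inhibition over triplicate wells above a set limit taken from the primary lipase screen (cut at about 34% in these data); inactive means the rest.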
# Target: Diacylglycerol lipase-beta (Homo sapiens) (UniProt Q8NCG7)
# Sequence (Q8NCG7 whole entry, looked up): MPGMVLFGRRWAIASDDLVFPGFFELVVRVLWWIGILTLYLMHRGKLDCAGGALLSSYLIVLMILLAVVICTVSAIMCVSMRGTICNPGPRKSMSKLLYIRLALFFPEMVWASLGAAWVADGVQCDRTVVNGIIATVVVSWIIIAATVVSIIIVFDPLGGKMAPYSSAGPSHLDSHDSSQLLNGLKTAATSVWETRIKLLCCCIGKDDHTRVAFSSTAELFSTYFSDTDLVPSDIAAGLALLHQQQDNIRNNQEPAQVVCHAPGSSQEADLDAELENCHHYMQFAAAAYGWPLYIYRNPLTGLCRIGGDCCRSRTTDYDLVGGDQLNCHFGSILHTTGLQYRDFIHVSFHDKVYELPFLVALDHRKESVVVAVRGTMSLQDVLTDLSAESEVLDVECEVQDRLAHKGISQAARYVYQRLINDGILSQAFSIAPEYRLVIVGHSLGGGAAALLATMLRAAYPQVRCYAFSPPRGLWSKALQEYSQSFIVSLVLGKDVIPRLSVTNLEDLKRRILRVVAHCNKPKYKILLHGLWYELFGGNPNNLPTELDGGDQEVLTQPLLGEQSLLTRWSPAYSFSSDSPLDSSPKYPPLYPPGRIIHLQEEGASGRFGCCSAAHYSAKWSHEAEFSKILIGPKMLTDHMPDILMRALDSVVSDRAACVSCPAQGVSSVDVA
# Test: human DAGLB lipase activity inhibition – biochemical, fluorescence, HEK293T membranes, confirmation (AID 504445);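 further: 0% = DAGLB with DMSO and 100% = wells lacking DAGLB enzyme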
# Details: HEK293T DAGLB membrane lysate, EnzChek fluorogenic substrate; at 5.17 µM; hits give high values
row,Compound,inhibition
1,Cc1ccc(S(=O)(=O)/N=C2\C=C(NS(=O)(=O)c3ccc(C)cc3)C(=O)c3ccccc32)cc1,18.2%
2,O=C(Oc1cccc(N2C(=O)C3C4c5ccccc5C(c5ccccc54)C3C2=O)c1)c1ccco1 (configuration not stated),31.9%
3,Cc1oc2cc([N+](=O)[O-])c(O)c([N+](=O)[O-])c2c1C(=O)c1ccc(Br)cc1,49.9% (active)
4,O=C(NNc1c2ccccc2nc2ccccc12)c1cc2ccccc2cc1O,63.4% (active)
5,COc1ccc(Br)cc1/C=N/Nc1ccc(S(=O)(=O)Nc2ccccc2C(=O)O)cc1[N+](=O)[O-],27.4%
6,COc1cccc(/C=N/Nc2ccc(S(=O)(=O)Nc3ccccc3C(=O)O)cc2[N+](=O)[O-])c1O,49.7% (active)
7,Cc1ccc(/C=N/NC(=O)C(NC(=O)c2ccccc2)c2n[nH]c(=O)c3ccccc23)cc1 (configuration not stated),27.9%
